Vif-APOBEC3G blk – Vif-A3G binding inhibition; 410,000 tested, 0.076% active; HeLa A3G-eYFP + Vif (tagged APOBEC3G with the HIV-1 protein that degrades it), YFP fluorescence, overnight; Q9HC16; Potency, µM (series often up to 46.1 µM), for the others: at the top dose activity, negative = active, usual class: inhibitors; further: on the % scale 0 is the no-effect control and ±100 the full control effect; nearly all actives have a fitted effect of over 60% in size
Target sequence (Q9HC16 whole entry, looked up): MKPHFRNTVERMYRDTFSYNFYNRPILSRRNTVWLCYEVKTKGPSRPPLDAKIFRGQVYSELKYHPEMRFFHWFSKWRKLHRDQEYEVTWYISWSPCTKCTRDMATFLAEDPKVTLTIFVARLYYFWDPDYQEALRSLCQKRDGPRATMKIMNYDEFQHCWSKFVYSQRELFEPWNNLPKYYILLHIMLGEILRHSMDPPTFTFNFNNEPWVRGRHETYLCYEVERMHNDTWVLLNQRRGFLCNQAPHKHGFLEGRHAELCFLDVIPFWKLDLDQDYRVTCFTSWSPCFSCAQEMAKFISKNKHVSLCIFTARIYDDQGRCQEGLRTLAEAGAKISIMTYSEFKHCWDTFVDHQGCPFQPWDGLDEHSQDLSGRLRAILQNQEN
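HeLa cells stably expressing Vif and C-terminally eYFP-tagged A3G, seeded overnight at 37 deg C, then exposed to compound by pintool overnight at 37 deg C. Rise in yellow fluorescence (Ex 488/Em 500-530, Acumen) marks blocked Vif-driven A3G degradation.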
Vif-A3F inh – blocks the Vif interaction with APOBEC3F; HeLa A3F-eYFP + Vif (tagged APOBEC3F with the HIV-1 protein that degrades it), YFP fluorescence increase; Potency, µM (titrated, usually from 46.1 µM), for inactives: at the top dose activity, negative = active; 390,000 tested, 0.2% active; further: % of control where 0% means no effect; nearly all actives have a fitted effect of over 65% in size
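HeLa cells stably expressing A3F-eYFP plus Vif, plated and incubated overnight at 37 deg C, then exposed to compounds overnight at 37 deg C. Blocked degradation read as raised yellow fluorescence (Ex 488/Em 500-530).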
Epigenetic reg – regulators of epigenetic silencing causing reporter derepression in mouse cells; murine LDR cells, GFP reporter derepression, 30 h; 280,000 tested, 0.2% active; Potency, µM (titrated, usually from 53.9 µM), without a hit: top-dose GFP activation, hits mostly activators; further: % of control where 0% means no effect; nearly all actives have a fitted effect of over 60% in size
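Murine LDR cells bearing a silenced CMV-driven GFP reporter were exposed to compound for 30 h at 37 C. After PBS washes, GFP-positive cells (20-120 um objects) counted by laser-scanning microplate cytometry.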
The depositor's hits bear a star; i = inactive; ? = inconclusive; . = not tested or not shown; ! = not confirmed by another sample. Only some compounds are listed: those with a hit (about 0.34% of all), similar ones and a draw of the others. The call rests on the fitted dose curve; in most records, active means well fitted curve in the direction sought with a large enough effect; inconclusive means small, poorly fitted or top-dose-only effect, or another doubt; inactive means no such curve, though single readings can be large; an effect the other way counts as inactive or inconclusive. Potency means the concentration at half of the fitted maximal effect.

SMILES | Vif-APOBEC3G blk | Vif-A3F inh | Epigenetic reg
c1ccc(Nc2nc3ccccc3n3nnnc23)cc1 | -21% | ? | 4%
COc1cccc(N=Cc2c(O)n(-c3cccc(C)n3)c(=O)c3ccccc23)c1 | 0% | 3% | -1%
O=C1c2c(O)ccc(O)c2C(=O)c2c(NCCNCCO)ccc(NCCNCCO)c21 | 8% | -26% | 13µM*!
O=S(=O)(Nc1nc2ccccc2nc1Cl)c1ccc(F)cc1 | -10% | 0% | 12%
Cc1c(Cl)cccc1-n1ncc(C(=O)N2CCC(C)CC2)c1C1CCN(C(=O)OC(C)(C)C)CC1 | -1% | 2% | -1%
CCOC(=O)Cc1csc(NC(=O)c2csc(C)c2)n1 | 2% | -7% | 0%
O=C1NC(=Nc2cccnc2)S/C1=C\c1cccc(F)c1 | -9% | -15% | 0%
CCCN(CCC)CC(O)Cn1cc(/C=C/C(=O)c2ccc(Br)cc2)c2ccccc21 (stereo not given) | -4% | ? | 16µM*
CCn1cc2nc(SCC(=O)Nc3ccccc3C(F)(F)F)n(Cc3ccc(C)cc3)c(=O)c2n1 | -14% | -14% | -2%
Cc1cc(C(F)(F)F)c(C#N)c(SCC(=O)Nc2nc3ccccc3s2)n1 | ? | 22µM* | 0%
O=C(Nc1ccc(Br)cc1)c1cc(S(=O)(=O)N2CCc3ccccc32)ccc1F | 2% | 4% | -4%
O=C1[C@H](Cc2ccccc2)NC/C=C\C[C@H](c2ccc(Cl)cc2)N1Cc1ccc(Cl)cc1 | -13% | . | .
Cc1ccc2oc(/N=C(\N)NC(=O)C(C)(C)C)nc2c1 | 4% | 22µM* | -1%
Cc1ccc2c(c1)Sc1c(ccc3ccccc13)N2 | ? | 22µM* | ?
COc1ccc(-c2ccc3c(N)c(C(=O)Nc4ccc(C(F)(F)F)cc4)sc3n2)cc1OC | -29% | -2% | 0%
Cc1ccc2oc(/N=C(\N)NC(=O)C3CC3)nc2c1 | ? | -4% | 5%
COc1ccc(N=c2oc3c(OC)cccc3cc2C(=O)NCc2ccco2)cc1OC | 0% | ? | 13µM*
CCn1c(SCc2nc3sc(C(=O)O)c(C)c3c(=O)[nH]2)nnc1-c1ccc(Cl)cc1 | 0% | -2% | -1%
COc1ccc(S(=O)(=O)N2CCN(c3ccccc3F)CC2)cc1-c1noc(C)n1 | -10% | -7% | 1.1µM*
COc1cccc(CNCCSc2nnnn2C)c1OCc1ccccc1F | 3% | -1% | -1%
COc1ccc(-n2c(O)c(/C=N/NS(=O)(=O)c3ccc(C)cc3)c3ccccc3c2=O)cc1OC | ? | 5µM* | 16%
Cc1ccc(NC(=O)Nc2ccon2)cc1 | 1% | 3% | .
Cc1ccc2[nH]cc(C(O)c3c[nH]c4ccc(C)cc34)c2c1 | -2% | . | .
N#CC(=Cc1ccnc2ccccc12)c1ccccc1 | -8% | 0% | .
CCOc1cc(/C=C2/C(=N)N3C(=NC2=O)SN=C3S(C)(=O)=O)ccc1OS(=O)(=O)c1ccccc1 | -2% | 6% | .
SMILES | Vif-APOBEC3G blk | Vif-A3F inh | Epigenetic reg
O=C(O)c1ccc(N2C(=O)CC(SC(=Nc3ccccc3)Nc3ccccc3)C2=O)cc1 (stereo not given) | 0% | 4% | 5%
Oc1ccccc1-c1nc(/C=C/c2ccccc2Cl)nn1-c1ccccc1 | -6% | -12% | 0%
CC(=O)Nc1sc2c(c1-c1nc3ccccc3s1)CCN(C(C)C)C2 | 11µM* | 11µM* | 4µM*
COc1ccc(/C=N/NC(=O)c2cccnc2)cc1CSc1ccccn1 | 7.1µM* | -3% | 1%
CC(C)Cn1c(=O)c2sccc2n2c(CCCC(=O)NCCc3ccc(Cl)cc3)nnc12 | 0% | -1% | 0%
Cc1ccc(-c2cc(C(=O)NCCCN3CCOCC3)no2)cc1 | -1% | 1% | -1%
COc1ccc(NC(=O)Cn2c(=O)n(Cc3ccccc3)c(=O)c3oc4ccccc4c32)cc1Cl | 2% | 4% | 1%
CCCN(CCC)C(=O)Cn1c(=O)n(-c2ccccc2)c(=O)c2c3c(sc21)CCCC3 | 0% | -1% | 1%
Cc1ccc(C)c(-c2ccc(=O)n(C(C)C(=O)Nc3ccccc3C(F)(F)F)n2)c1 (stereo not given) | -1% | 1% | -1%
CC(C)(C)n1ncc2c(=O)n(Cc3ccc(C#N)c(F)c3)cnc21 | 0% | . | .
O=C1/C(=C\c2cc([N+](=O)[O-])ccc2O)SC(=S)N1Cc1ccc(Cl)cc1 | ? | 13µM* | .
CCOC(=O)/C=C(\C)Sc1cc(O)c2ccccc2c1O | ? | 22µM* | 1%
Cc1ccc(NC(=S)NC(C)CCc2ccccc2)cc1C (stereo not given) | -2% | -7% | -1%
COc1ccc(-n2nc3c(N4CCCC(C(=O)NCCc5ccccc5C)C4)nnc(C)c3c2C)cc1 (stereo not given) | ? | 22µM* | ?
COc1cccc(/C=N/n2c(C3CCCCC3)n[nH]c2=S)c1 | 7.1µM* | -9% | .
CN(C)c1ccc(-c2nc(NC3CCNCC3)c3ccccc3n2)cc1 | . | . | 2.8µM*
O=C1C(Cl)=C(Nc2ccccc2)C(=O)c2ccccc21 | -11% | 1% | -2%
Cc1ccc2c(c1)sc(-c1ccc(N(C)C)cc1)[n+]2C | ? | 22µM* | .
Cc1cccc(C)c1NC(=S)NC(C)CCc1ccccc1 (stereo not given) | 0% | 7.1µM* | 1%
CC[n+]1c(/C=C2/C=C(C)CC(C)C2)sc2ccccc21 (stereo not given) | 10% | 6% | 2%
CCOc1ccc2nc(NC(=O)c3nc(SC)ncc3Cl)sc2c1 | 2% | -4% | -1%
Cc1cccc(C)c1NC(=O)Cn1c(=O)n(Cc2ccco2)c(=O)c2ccc(C(=O)NC3CCCC3)cc21 | 1% | -10% | -1%
N#CC(C#N)=C1C=CC=CN1/C(=C\c1ccco1)C(=O)c1ccccc1 | ? | 20µM* | 8%
N#Cc1c(C(F)(F)F)cc(-c2cccs2)nc1SCC(=O)Nc1cccc(Cl)c1 | -17% | ? | 15%
CC1=NN(c2ccccc2)C(c2ccco2)C1 (stereo not given) | -3% | -17% | .
SMILES | Vif-APOBEC3G blk | Vif-A3F inh | Epigenetic reg
O=C(NC(=S)Nc1ccc(N2CCOCC2)cc1)c1ccccc1 | 0% | 2% | 1%
C(=C\c1ccnc2ccccc12)/c1ccc2c(c1)OCO2 | -18% | . | .
CNC(=O)c1c(NC(=O)c2ccc(S(=O)(=O)N3CCCc4ccccc43)cc2)sc2c1CCN(C)C2 | -27% | ? | 22µM*
Cc1c(N(C)C)nc2ccccc2c1N | 1% | 5% | 0%
O=C(NC1CCCCC1)c1cccc2c1C(=O)c1ccc(N3CCCC3)cc1S2(=O)=O | -11% | -14% | .
CCc1cccc(C)c1NC(=O)c1cc(S(=O)(=O)N(Cc2ccc(C(=O)OC)cc2)Cc2ccc(OC)c(OC)c2)ccc1F | -4% | 5% | -4%
Cc1ccc(-n2c(C)cc(/C=C3\SC(=O)NC3=O)c2C)cc1 | 0% | 1% | .
O=C(Nc1ccccc1F)C(=Cc1sc(N2CCOCC2)nc1-c1ccccc1)C(=O)Nc1ccccc1F | ? | ? | 14µM*
CN(C)c1ccc(/C=C/c2cc3ccccc3c[n+]2C)cc1 | 3% | . | .
CCSc1ncc(Cl)c(C(=O)Nc2ccc(S(=O)(=O)N3CCCCC3)cc2)n1 | 4% | 1% | 2%
CCN1c2cc(C)ccc2-n2cccc2C12CCN(C(=O)Nc1cc(OC)c(OC)c(OC)c1)CC2 | 4% | 8% | 1%
C/C(CC(=O)Nc1ccccn1)=N\NC(=O)c1ccccc1 | . | . | 0%
Cc1ccccc1C(=O)N=c1ccn(-c2nc3ccccc3nc2NS(=O)(=O)c2ccc(F)cc2)cc1 | -17% | ? | .
COC(=O)c1cc(C)nc(Nc2nc(C(N)Cc3ccc(F)cc3)cs2)n1 (stereo not given) | 1% | . | .

High-throughput results (PubChem)
